ssDAF-12 act: S. stercoralis DAF-12 activation, primary screen. 1% of 370,000 active. HEK293 ssDAF-12/GRIP1 lit1-tk-luc reporter, luminescence; % of 3 µM dafachronic acid response. activation, % at 6.8 µM;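 active means activation above the mean over all tested compounds plus 3 SD, cut at about 0.9% in these data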;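 further: 0% = DMSO-only wells and 100% = 3 µM delta7-dafachronic acid wells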
DAX1 inh-1: inhibits human nuclear receptor DAX1. inhibition, % at 6.75 µM. 0.99% of 340,000 active. P51843. HEK293 Gal4-DAX1 luciferase reporter, luminescence;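 active means inhibition above the mean over all tested compounds plus 3 SD, cut at about 4.2% in these data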;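 further: 0% = DAX1-transfected cells with DMSO and 100% = empty-vector control cells with DMSO; inhibition shows as a rise in luminescence from relieved DAX1 repression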
Target sequence (P51843 207-470 limits assumed): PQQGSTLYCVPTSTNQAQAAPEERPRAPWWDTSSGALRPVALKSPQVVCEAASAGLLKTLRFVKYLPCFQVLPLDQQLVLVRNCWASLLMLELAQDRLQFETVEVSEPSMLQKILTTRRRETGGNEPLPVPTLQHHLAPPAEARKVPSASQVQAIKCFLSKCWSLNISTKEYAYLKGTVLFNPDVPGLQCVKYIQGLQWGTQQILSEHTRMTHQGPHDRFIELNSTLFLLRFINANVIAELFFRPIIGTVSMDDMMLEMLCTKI
Rev-erbA mod: modulates human Rev-erb alpha binding to DNA; P20393; Rev-erbα–FITC-DNA binding, fluorescence polarization, 90 min; activity, % at 10 µM; 0.79% of 370,000 active;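 active means activity above about 14%, limit read from the data; passing the limit was not always enough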;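 further: 0% = DMSO wells with 35 nM protein and 100% = DMSO wells with 750 nM protein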
hcDAF12 agonist: H. contortus DAF-12 activation, primary screen; HEK293 hcDAF-12 lit1-tk-luc reporter, luminescence; 0% DMSO, 100% Δ7-dafachronic acid; activation, % at 6.8 µM; 1.4% of 370,000 active; AID 652067;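 active means activation above the mean of all tested compounds plus 3 SD, cut at about 5.5% in these data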;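 further: 100% = response to 3 µM Δ7-dafachronic acid high control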
hgDAF-12 ag: hgDAF-12 agonism, primary luciferase screen; activation, % at 6.8 µM; 1.8% of 370,000 active; HEK293 GAL4-hgDAF12 UAS-luciferase reporter, agonist luminescence; normalized to butyrate control;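 active means activation above a cutoff set at the mean of all screened compounds plus 3 SD, cut at about 10% in these data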;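 further: 0% = DMSO wells and 100% = sodium butyrate wells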
DAX1 inh-2: inhibitors of DAX1 repression of SF-1 activated StAR promoter; HEK293T StAR-luciferase reporter, SF-1/DAX-1 repression relief; inhibition, % at 6.8 µM; 1.1% of 370,000 active;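 active means inhibition above the mean over all tested compounds plus 3 SD, cut at about 3.6% in these data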;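 further: 0% = DAX-1 cells with DMSO and 100% = cells lacking DAX-1 with DMSO; higher inhibition means more luminescence from relief of DAX-1 repression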
hgDAF12 ag: hgDAF-12 agonism, confirmation assay; shares compounds with hgDAF-12 ag; HEK293 GAL4-hgDAF12 luciferase reporter, agonist mode; percent of butyrate response; activation, % at 6.8 µM; 80% of 3,300 active;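 active means mean activation over triplicate wells above the hit cutoff derived from the earlier primary screen, cut at about 11% in these data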;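 further: 0% = DMSO low control and 100% = 2 mM sodium butyrate high control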
LXRb DAF12 ctr: activates human LXR-beta, counter-screen for DAF-12 agonists; 3,300 tested, under 10 active; HEK293 Gal4-LXR luciferase reporter, 24 h; activation, % at 6.8 µM; shares compounds with hgDAF-12 ag;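 active means mean activation of the triplicate above a set limit carried over from the primary screen, none filed active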
An asterisk follows results filed as active; x = no result given. Only some compounds are listed: those with a hit (about 4.8% of all), similar ones and a draw of the others.

SMILES	ssDAF-12 act	DAX1 inh-1	Rev-erbA mod	hcDAF12 agonist	hgDAF-12 ag	DAX1 inh-2	hgDAF12 ag	LXRb DAF12 ctr
Cc1ccc(/C=C/C(=O)N2CCc3ccccc3C2)cc1	0.3	0.5	-1.5	1.1	3.3	-0.1	x	x
CCCSc1nsc(NC(=O)CC)n1	-0.5	0.7	2.4	3.9	17.4*	3.0	10.9*	0.7
C[C@@H]1COc2cc(N3CCCCC3)ccc2S(=O)(=O)N1	-0.4	x	4.2	2.1	7.2	0.6	x	x
COC(=O)C(C)Oc1ccc2cc(-c3ccccc3)c(=O)oc2c1 (stereo not drawn)	-0.8	0.3	-4.9	1.0	0.4	-0.1	x	x
COc1cccc2cc(-c3ccccc3)c(=O)oc12	0.8	1.4	3.2	5.8*	16.0*	2.1	14.0*	0.6
COc1c(Cl)cccc1-c1cn2ccc(C)cc2n1	1.3*	3.7	-5.0	6.4*	13.6*	3.3	15.4*	1.0
c1ccc(CNn2nnc3ccccc32)cc1	-0.6	x	4.4	-1.1	13.9*	1.9	11.5*	0.3
C=CCn1c(SCC(=O)C(C)(C)C)nnc1-c1ccc(Cl)cc1	-1.1	x	0.5	-1.6	1.7	0.1	x	x
c1cc(-c2nnc3n2N=C(c2ccc4c(c2)OCO4)CS3)ccn1	-1.8	x	1.9	-3.1	3.5	-2.6	x	x
O=C1/C(=C/c2ccncc2)SC(=S)N1N1CCOCC1	-1.1	-0.4	-1.9	-1.8	-1.9	-0.3	x	x
Cc1csc(NC(=O)Nc2cccc(Cl)c2)n1	0.2	1.1	6.8	3.6	17.2*	1.7	13.7*	0.6
CN(C)C(=O)N1CCN(C(=O)[C@H]2O[C@@H](n3ccc(N)nc3=O)[C@H](O)[C@@H]2O)CC1	-1.4	x	-3.0	0.0	3.5	0.4	x	x
CSc1ccc(/C=N/NC(=O)c2ccc(C)c(C)c2)cc1	-0.8	1.0	-9.8	-1.4	0.5	0.5	x	x
Oc1ccc(-c2csc(-c3cccnc3)n2)c(O)c1	0.5	0.6	5.0	0.3	25.1*	0.7	19.7*	0.5
COC(=O)C1CN(C2CCCC2)CCS(=O)(=O)N1Cc1cn(Cc2ccccc2)nn1 (stereo not drawn)	-1.7	x	-4.5	0.1	1.7	-0.1	x	x
CSCCC(NC(=O)C(Cc1c[nH]c2ccccc12)NC(=O)CCNC(=O)OC(C)(C)C)C(=O)NC(CC(=O)O)C(=O)NC(Cc1ccccc1)C(N)=O (stereo not drawn)	x	x	-6.4	x	x	x	x	x
Cc1ccc(NC(=O)Cc2noc3ccccc23)nc1	-1.4	-0.8	-1.1	-1.1	4.0	0.8	x	x
CC(C)(C)c1ccc(-c2nnc(SCC3CCCCO3)n2-c2ccc(Cl)cc2)cc1 (stereo not drawn)	-1.3	x	7.8	-1.5	4.0	-1.0	x	x
Cc1ccc(C2NC(=O)c3n[nH]c(C)c32)cc1 (stereo not drawn)	-1.2	x	-0.4	1.4	1.7	0.2	x	x
COc1ccccc1N1CCN(C2=Nc3cccc4cccc2c34)CC1	-0.3	-0.1	3.2	-1.1	13.5*	4.0*	7.9	0.4
O=c1nc(N/N=C/c2c[nH]c3ccccc23)cn[nH]1	0.5	-1.0	-4.9	3.6	16.7*	2.7	13.2*	0.6
COc1ccc(-n2c(=S)[nH]c3c(oc4ccccc43)c2=O)cc1	-0.6	0.0	-0.3	-0.3	-0.1	-0.3	x	x
O=C(NCC1CCCO1)c1cc(-c2ccccc2)on1 (stereo not drawn)	0.3	4.3*	-1.6	6.5*	42.0*	2.2	48.4*	0.6
CC1=C(C(=O)Nc2ccccn2)C(c2ccc(Br)cc2)NC(=S)N1 (stereo not drawn)	-1.0	3.1	1.1	5.7*	16.6*	0.8	4.9	0.2
Fc1ccccc1Cn1nnc(-c2ccc3c(c2)OCO3)n1	1.3*	4.0	2.4	5.3	13.9*	3.7*	18.7*	0.9
SMILES	ssDAF-12 act	DAX1 inh-1	Rev-erbA mod	hcDAF12 agonist	hgDAF-12 ag	DAX1 inh-2	hgDAF12 ag	LXRb DAF12 ctr
COc1ccc(C2C(C(=O)Nc3cc(Cl)ccc3F)CCC(=O)N2c2ccc(OC)cc2)cc1 (stereo not drawn)	-1.7	x	0.9	-1.6	-2.6	-0.7	x	x
CC1CCC2(CCC(=O)N2CCCO)CC1 (stereo not drawn)	-0.9	x	16.8	-1.5	-2.0	-0.8	x	x
O=c1nc(N/N=C/C=C/c2ccccc2)cn[nH]1	-0.1	-1.2	-6.3	3.4	15.5*	2.3	14.2*	0.9
C/C(CCc1ccccc1)=N\NC(=O)c1ccccc1	0.1	1.4	4.2	1.0	13.9*	1.9	3.0	0.1
O=C(NC1CCCC1)C(C1CC1)n1c(-c2cc3ccccc3[nH]2)nc2ccccc21 (stereo not drawn)	1.0*	x	-9.3	5.6	21.6*	2.7	14.4*	0.5
COc1cccc(COc2ccc3c(C)cc(=O)oc3c2)c1	-0.2	3.2	2.0	2.7	16.5*	2.7	14.3*	0.6
COC(=O)c1ccnc(SCC(=O)c2ccccc2)c1	0.9	1.6	-3.0	2.8	17.6*	2.5	14.4*	0.3
COc1cccc2cc(-c3nc4ccccc4[nH]3)c(=O)oc12	1.1*	1.8	-17.4	5.2	15.1*	2.1	17.4*	0.9
O=S1(=O)c2ccc(Br)cc2OC[C@@H](Cc2ccccc2)N1Cc1cn(CCC2OCCO2)nn1	-1.5	x	5.4	-3.4	-2.8	-1.3	x	x
CCOc1ccc(C(=O)Nc2cc(C)on2)cc1	-0.7	0.3	-1.5	2.5	14.2*	2.3	14.5*	0.7
COc1ccc2c(c1)CC/C(=C\Nc1ccc3c(c1)OCO3)C2=O	-1.5	0.4	-3.0	2.1	-2.0	-0.5	x	x
Cc1ccc(C(=O)Nc2ccc(SC(F)F)cc2)s1	-0.5	2.5	-5.1	5.3	19.7*	4.2*	12.7*	0.6
CCOC(=O)CC[C@H]1CC[C@]2(CCCN(S(=O)(=O)C3CCCCC3)C2)O1	-1.1	x	2.4	-0.4	-0.2	-0.5	x	x
CN1CCN(C2=CC3=CC(=C(C#N)C#N)CCC3CC2)CC1 (stereo not drawn)	x	-1.1	x	x	x	x	x	x
COc1ccc(NC(=O)c2cc3ccccc3o/c2=N\NS(=O)(=O)c2ccc(C)cc2)cc1	0.0	1.7	-4.5	6.0*	14.2*	2.3	12.6*	0.7
CN(N=O)C(=O)N[C@@H]1[C@@H](O)[C@H](O)[C@@H](CO)O[C@@H]1O	x	x	-8.7	x	x	x	x	x
CCCCN1C(=O)c2ccccc2NC1c1ccc(OC)c(COc2ccc(NC(C)=O)cc2)c1 (stereo not drawn)	-1.6	x	-0.9	-1.7	2.3	x	x	x
